Holding throughout (assay): DAPPL (digital affinity profiling via proximity ligation, sequencing); 10 mM Tris-HCl pH 7.5, 50 mM NaCl, 1 mM DTT, 4% glycerol, room temperature, 30 min; GST-TFs on glutathione beads, 16-mer random dsDNA library, 0.1% formaldehyde crosslink after washing; high values mean tight binding
What all share (conditions): protein: recombinant; tags: N-terminal GST; dsDNA, one strand shown

One experiment concerns the target T1, ELK1 (Homo sapiens, UniProt P19419 1-428).
T1 sequence: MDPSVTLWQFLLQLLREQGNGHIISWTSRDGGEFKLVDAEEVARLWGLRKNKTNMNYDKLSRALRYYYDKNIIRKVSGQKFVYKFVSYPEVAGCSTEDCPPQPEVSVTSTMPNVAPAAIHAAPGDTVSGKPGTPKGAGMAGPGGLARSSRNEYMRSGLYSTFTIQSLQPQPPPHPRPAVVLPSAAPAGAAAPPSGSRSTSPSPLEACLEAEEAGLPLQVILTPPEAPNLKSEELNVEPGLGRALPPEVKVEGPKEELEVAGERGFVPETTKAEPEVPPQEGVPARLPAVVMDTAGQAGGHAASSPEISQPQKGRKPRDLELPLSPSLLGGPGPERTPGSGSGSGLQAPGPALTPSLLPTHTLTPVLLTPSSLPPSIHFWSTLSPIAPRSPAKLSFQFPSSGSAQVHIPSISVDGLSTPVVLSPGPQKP
A digest of the protocol:
(§1)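 Binding signal is each hexamer's read frequency for a factor divided by its frequency in the tag-only sample. The factors were GST-fused human transcription factors from yeast, captured on glutathione beads, DNA-barcoded and pooled with that sample. Pools were incubated with 200 nmole of a random double-stranded 16-mer DNA library in Tris/NaCl/DTT/glycerol buffer at room temperature for 30 min, then washed, crosslinked with 0.1% formaldehyde, proximity-ligated with BsaI/T4 ligase (1 h, 37 °C), PCR-amplified and sequenced on an Illumina NextSeq500.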

The next experiment deals with T2, GABPA (Homo sapiens, UniProt Q06546 1-454).
T2 sequence: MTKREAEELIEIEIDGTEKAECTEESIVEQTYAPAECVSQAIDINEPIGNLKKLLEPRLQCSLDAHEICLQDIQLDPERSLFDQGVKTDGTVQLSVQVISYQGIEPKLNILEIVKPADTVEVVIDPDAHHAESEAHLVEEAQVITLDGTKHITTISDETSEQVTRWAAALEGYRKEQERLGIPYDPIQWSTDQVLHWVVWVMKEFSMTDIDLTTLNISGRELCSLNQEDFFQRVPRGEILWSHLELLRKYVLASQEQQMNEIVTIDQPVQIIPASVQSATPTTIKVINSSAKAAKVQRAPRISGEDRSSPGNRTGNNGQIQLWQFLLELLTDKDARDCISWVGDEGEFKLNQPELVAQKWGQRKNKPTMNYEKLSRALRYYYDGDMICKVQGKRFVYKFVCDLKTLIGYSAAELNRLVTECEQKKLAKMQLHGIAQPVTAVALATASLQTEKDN
In a few lines:
as §1

The target of a further experiment is T3, ERG (Homo sapiens, UniProt P11308 1-479).
T3 sequence: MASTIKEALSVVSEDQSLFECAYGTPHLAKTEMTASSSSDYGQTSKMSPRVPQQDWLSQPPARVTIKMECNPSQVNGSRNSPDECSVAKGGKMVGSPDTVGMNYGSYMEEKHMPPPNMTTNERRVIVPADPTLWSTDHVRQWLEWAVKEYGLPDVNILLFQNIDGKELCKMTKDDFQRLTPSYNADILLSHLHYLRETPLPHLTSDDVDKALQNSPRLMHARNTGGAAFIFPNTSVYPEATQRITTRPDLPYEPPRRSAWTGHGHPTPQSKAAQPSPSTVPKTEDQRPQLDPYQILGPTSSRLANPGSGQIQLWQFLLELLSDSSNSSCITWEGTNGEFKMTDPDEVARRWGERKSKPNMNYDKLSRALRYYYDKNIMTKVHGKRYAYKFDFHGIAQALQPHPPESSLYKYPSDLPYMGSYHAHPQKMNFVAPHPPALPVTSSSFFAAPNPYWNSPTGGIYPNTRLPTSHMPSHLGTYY
In a few lines: as §1

In the next experiment the target is ELF1 (Homo sapiens, UniProt P32519 1-619). In a few lines: as §1
Sequence of ELF1 (P32519 whole entry): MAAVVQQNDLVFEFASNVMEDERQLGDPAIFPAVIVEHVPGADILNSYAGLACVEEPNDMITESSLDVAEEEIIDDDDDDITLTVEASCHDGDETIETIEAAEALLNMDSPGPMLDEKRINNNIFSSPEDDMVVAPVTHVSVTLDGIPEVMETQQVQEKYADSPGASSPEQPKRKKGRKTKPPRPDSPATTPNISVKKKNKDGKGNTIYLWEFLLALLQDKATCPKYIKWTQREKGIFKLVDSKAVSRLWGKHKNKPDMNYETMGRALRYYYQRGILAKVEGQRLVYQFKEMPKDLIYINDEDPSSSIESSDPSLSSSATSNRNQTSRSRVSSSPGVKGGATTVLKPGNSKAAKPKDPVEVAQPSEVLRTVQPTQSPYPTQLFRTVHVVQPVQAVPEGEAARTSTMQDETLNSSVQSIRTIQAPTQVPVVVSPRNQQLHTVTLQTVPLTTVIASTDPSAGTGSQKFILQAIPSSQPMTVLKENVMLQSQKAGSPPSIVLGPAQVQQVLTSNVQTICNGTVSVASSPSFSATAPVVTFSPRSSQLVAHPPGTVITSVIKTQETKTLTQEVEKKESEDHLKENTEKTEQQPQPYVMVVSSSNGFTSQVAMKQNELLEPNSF
The target of a further experiment is SPI1 (Homo sapiens, UniProt P17947 1-270). A digest of the protocol:
as §1

The target of a further experiment is SPIB (Homo sapiens, UniProt Q01892 1-262). A digest of the protocol:
as §1

The target in another experiment is ELF4 (Homo sapiens, UniProt Q99607 1-663). A digest of the protocol:
as §1

Another experiment has as its target T4, ELF3 (Homo sapiens, UniProt P78545 1-371).
T4 sequence: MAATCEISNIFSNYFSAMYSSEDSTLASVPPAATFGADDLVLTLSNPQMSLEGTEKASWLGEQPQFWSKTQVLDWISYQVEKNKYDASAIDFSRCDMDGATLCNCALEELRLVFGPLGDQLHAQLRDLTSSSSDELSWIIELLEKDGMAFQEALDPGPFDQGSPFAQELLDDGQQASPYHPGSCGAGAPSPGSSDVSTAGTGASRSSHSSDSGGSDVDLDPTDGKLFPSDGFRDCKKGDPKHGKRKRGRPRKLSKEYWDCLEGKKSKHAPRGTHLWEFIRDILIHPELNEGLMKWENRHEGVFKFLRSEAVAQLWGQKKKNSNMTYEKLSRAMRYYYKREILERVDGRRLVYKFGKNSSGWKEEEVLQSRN
A digest of the protocol: as §1

The next experiment has as its target ETV1 (Homo sapiens, UniProt P50549 1-477). A digest of the protocol: as §1
For another experiment, the target named is T5, ETV3L (Homo sapiens, UniProt Q6ZN32 1-361).
T5 sequence: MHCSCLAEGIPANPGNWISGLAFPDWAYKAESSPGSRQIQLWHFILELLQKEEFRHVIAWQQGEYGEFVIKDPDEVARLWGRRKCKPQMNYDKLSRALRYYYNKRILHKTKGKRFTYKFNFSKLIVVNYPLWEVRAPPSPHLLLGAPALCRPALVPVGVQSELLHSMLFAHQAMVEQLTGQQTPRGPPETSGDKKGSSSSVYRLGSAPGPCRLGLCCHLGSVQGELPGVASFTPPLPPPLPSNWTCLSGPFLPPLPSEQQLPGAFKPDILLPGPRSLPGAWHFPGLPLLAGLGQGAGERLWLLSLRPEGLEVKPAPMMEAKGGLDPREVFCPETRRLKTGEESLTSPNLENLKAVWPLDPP
In a few lines:
as §1

For another experiment, the target named is T6, ETS2 (Homo sapiens, UniProt P15036 1-469).
T6 sequence: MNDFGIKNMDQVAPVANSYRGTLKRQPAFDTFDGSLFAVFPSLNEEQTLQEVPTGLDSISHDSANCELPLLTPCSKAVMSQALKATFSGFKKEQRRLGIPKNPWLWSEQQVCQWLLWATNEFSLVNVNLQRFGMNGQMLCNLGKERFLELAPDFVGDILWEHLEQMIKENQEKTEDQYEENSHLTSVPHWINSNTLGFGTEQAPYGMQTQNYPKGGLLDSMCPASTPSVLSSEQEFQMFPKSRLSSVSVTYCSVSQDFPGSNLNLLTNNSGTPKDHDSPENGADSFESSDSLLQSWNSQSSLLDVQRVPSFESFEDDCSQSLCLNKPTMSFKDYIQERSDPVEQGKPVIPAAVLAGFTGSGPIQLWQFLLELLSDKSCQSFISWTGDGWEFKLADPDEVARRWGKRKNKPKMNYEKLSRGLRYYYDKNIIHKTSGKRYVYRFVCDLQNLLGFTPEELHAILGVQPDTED
A digest of the protocol:
as §1

In the next experiment the target is T7, SPDEF (Homo sapiens, UniProt O95238 1-335).
T7 sequence: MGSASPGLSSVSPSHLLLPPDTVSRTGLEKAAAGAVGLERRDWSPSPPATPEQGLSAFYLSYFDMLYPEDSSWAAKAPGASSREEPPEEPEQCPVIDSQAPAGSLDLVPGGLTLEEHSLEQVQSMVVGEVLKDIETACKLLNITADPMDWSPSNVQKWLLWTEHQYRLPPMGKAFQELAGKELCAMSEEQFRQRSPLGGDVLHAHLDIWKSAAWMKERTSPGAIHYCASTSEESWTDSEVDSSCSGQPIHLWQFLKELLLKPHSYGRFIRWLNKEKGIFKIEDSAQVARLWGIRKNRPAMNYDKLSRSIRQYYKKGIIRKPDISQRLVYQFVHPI
In a few lines: as §1

The target in the next experiment is T8, ETV7 (Homo sapiens, UniProt Q9Y603 1-341).
T8 sequence: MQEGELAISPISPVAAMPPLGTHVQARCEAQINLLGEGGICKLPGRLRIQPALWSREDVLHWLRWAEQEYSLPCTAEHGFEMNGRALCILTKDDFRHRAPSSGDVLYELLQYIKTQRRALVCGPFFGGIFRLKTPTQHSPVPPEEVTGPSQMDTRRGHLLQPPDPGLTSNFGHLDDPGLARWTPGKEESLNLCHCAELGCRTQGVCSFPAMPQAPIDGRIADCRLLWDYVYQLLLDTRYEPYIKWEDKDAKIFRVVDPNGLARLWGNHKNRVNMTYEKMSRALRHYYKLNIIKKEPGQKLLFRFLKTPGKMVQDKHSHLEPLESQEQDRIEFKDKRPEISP
In a few lines:
as §1

The next experiment deals with T9, ETV3 (Homo sapiens, UniProt P41162-2 1-143).
T9 sequence: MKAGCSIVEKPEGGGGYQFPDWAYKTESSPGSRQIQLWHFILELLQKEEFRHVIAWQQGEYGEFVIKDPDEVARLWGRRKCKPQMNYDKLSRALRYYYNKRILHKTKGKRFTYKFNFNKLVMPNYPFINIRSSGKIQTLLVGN
In a few lines:
as §1

The next experiment has as its target ETV6 (Homo sapiens, UniProt P41212 1-452). A digest of the protocol:
as §1

The target of the next experiment is T10, SPIC (Homo sapiens, UniProt Q8N5J4 1-248).
T10 sequence: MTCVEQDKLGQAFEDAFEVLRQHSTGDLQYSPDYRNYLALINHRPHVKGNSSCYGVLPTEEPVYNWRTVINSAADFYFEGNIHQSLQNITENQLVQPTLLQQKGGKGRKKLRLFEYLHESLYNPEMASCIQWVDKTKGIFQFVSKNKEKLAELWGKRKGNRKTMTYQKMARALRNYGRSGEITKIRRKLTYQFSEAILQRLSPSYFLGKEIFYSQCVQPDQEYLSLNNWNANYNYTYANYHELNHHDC
In a few lines:
as §1

Another experiment deals with T11, ELK4 (Homo sapiens, UniProt P28324-2 1-405).
T11 sequence: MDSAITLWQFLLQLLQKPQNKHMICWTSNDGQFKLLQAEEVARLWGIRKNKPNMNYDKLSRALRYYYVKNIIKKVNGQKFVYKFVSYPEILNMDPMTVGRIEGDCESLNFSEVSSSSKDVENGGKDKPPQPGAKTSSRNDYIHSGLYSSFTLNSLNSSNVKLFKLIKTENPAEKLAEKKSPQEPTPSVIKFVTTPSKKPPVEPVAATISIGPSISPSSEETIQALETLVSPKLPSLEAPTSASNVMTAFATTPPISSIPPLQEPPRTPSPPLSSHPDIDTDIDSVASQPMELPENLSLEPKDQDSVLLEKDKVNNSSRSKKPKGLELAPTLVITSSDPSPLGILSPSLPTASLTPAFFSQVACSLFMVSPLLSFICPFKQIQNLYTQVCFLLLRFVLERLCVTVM
A digest of the protocol: as §1

In the next experiment the target is T12, ERF (Homo sapiens, UniProt P50548 1-548).
T12 sequence: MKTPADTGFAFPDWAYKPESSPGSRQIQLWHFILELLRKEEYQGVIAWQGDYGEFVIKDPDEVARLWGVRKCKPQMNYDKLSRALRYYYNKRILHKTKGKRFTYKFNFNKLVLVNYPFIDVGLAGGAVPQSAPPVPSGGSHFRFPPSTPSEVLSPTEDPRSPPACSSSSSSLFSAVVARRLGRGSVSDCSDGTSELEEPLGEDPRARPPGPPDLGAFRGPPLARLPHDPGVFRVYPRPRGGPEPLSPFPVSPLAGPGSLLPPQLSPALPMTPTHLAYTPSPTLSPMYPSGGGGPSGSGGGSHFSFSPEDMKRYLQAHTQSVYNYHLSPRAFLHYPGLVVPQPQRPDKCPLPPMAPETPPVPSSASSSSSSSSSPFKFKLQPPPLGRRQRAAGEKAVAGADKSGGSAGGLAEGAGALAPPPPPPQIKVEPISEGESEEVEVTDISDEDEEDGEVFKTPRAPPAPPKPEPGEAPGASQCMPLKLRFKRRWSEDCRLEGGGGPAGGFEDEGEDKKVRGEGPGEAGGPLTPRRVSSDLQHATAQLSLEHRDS
A digest of the protocol: as §1

Sequence of ELF4 (Q99607 whole entry): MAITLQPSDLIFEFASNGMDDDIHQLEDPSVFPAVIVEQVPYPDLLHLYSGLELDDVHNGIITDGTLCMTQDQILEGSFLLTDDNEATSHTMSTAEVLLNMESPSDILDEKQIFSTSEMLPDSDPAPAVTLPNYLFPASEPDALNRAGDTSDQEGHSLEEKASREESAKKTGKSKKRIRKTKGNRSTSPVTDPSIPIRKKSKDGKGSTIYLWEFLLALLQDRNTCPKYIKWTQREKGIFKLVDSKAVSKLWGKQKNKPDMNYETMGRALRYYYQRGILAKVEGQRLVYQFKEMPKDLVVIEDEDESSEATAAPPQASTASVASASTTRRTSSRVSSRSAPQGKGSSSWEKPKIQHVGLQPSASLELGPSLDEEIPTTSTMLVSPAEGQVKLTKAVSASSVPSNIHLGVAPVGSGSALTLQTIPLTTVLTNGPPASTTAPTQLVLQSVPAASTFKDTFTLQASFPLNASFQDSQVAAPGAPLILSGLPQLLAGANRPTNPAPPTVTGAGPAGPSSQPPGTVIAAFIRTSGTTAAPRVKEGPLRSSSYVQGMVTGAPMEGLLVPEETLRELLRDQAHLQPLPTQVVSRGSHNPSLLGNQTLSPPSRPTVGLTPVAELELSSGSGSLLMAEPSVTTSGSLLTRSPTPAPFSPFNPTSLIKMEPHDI
Sequence of ETV1 (P50549 whole entry): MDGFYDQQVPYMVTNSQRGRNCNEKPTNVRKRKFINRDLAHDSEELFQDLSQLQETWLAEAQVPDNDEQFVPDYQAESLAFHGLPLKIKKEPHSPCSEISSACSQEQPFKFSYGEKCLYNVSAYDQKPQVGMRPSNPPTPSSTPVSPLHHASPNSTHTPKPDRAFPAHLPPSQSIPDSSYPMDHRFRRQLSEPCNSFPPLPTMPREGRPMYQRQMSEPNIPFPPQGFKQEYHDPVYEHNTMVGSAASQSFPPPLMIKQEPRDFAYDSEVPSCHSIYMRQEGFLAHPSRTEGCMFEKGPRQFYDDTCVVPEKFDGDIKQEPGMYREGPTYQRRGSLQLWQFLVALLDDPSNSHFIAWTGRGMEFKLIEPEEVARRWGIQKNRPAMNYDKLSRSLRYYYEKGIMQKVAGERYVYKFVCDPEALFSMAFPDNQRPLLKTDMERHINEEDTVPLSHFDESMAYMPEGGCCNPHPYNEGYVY
Sequence of ETV6 (P41212 whole entry): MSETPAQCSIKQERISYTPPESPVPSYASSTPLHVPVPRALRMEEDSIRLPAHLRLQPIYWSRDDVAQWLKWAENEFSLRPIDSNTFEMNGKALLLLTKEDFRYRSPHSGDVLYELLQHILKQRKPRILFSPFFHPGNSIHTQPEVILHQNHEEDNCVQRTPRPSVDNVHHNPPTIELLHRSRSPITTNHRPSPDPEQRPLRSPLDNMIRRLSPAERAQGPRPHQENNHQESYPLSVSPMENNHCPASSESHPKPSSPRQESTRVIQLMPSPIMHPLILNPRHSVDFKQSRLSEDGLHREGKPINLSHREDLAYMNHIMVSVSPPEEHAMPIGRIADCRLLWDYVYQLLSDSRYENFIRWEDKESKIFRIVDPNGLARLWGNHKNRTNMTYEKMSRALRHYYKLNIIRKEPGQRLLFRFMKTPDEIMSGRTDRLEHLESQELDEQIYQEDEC
Sequence of SPIB (Q01892 whole entry): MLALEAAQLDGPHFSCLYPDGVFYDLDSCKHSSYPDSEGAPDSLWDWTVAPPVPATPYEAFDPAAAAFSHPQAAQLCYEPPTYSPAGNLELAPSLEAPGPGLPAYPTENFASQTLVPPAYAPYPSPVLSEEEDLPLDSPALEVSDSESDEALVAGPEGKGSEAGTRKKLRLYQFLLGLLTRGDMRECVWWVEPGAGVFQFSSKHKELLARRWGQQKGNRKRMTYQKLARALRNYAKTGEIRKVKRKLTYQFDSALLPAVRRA

With TCAGAT, the binding signal with ELK1 is 1.05 fold enrichment (6-mer frequency, TF over GST control); in the experiment with GABPA it was 1.03 fold enrichment (6-mer frequency, TF over GST control); with ERG it was 1.06 fold enrichment (6-mer frequency, TF over GST control); with ELF1, 1.04 fold enrichment (6-mer frequency, TF over GST control); in the experiment with SPI1, 1.08 fold enrichment (6-mer frequency, TF over GST control); with SPIB, 1.02 fold enrichment (6-mer frequency, TF over GST control). For the same sequence, the binding signal with ELF4 is 1.02 fold enrichment (6-mer frequency, TF over GST control); in the experiment with ELF3, 1.08 fold enrichment (6-mer frequency, TF over GST control); in the experiment with ETV1, 1.05 fold enrichment (6-mer frequency, TF over GST control); with ETV3L it was 1 fold enrichment (6-mer frequency, TF over GST control); with ETS2, 1.02 fold enrichment (6-mer frequency, TF over GST control); with SPDEF, 1.07 fold enrichment (6-mer frequency, TF over GST control). In addition, the binding signal with ETV7 is 1.03 fold enrichment (6-mer frequency, TF over GST control); with ETV3, 1.02 fold enrichment (6-mer frequency, TF over GST control); with ETV6, 1.08 fold enrichment (6-mer frequency, TF over GST control).

Take ACTTGA: the binding signal with ELK1 is 1.1 fold enrichment (6-mer frequency, TF over GST control); with GABPA, 1 fold enrichment (6-mer frequency, TF over GST control); with ELF1, 1.02 fold enrichment (6-mer frequency, TF over GST control); with SPIC, 1 fold enrichment (6-mer frequency, TF over GST control); in the experiment with ELF4, 1.07 fold enrichment (6-mer frequency, TF over GST control); in the experiment with ELK4 it was 1.14 fold enrichment (6-mer frequency, TF over GST control). Besides, the binding signal is 1.04 fold enrichment (6-mer frequency, TF over GST control) with ELF3; 1.07 fold enrichment (6-mer frequency, TF over GST control) in the experiment with ETV1; 1.01 fold enrichment (6-mer frequency, TF over GST control) in the experiment with ERF; 1.08 fold enrichment (6-mer frequency, TF over GST control) in the experiment with ETV7; 1.07 fold enrichment (6-mer frequency, TF over GST control) with ETV3.

(Values after publication PMC7862700, “An all-to-all approach to the identification of sequence-specific readers for epigenetic DNA modifications on cytosine”.)
